PubChem BioAssay
A number with no mark means an inactive call. How the calls were made is not given here.

biological target: Pantothenate synthetase (Mycobacterium tuberculosis (strain ATCC 25618 / H37Rv)) (UniProt P9WIL5); assay: Coupled enzyme confirmation of inhibitors against recombinant Mtb PanC (AID 375); settings: coupled enzyme assay; at 10 µM, active compounds read high;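 further: 0% = full reaction with vehicle and 100% = no enzyme background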
Sequence (P9WIL5 whole entry, looked up): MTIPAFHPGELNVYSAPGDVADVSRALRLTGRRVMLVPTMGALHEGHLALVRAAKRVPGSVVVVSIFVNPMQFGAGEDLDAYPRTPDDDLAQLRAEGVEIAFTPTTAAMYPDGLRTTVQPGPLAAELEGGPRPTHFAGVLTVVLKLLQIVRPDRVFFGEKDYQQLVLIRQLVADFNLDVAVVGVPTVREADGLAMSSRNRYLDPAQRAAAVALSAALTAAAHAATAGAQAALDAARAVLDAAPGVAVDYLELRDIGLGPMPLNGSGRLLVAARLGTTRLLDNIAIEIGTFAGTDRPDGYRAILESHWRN

| Compound | inhibition [%] |
| --- | --- |
| CCOc1ccc(-n2cc(C(=O)N3CCN(C)CC3)c3cc(OC)c(OC)cc3c2=O)cc1 | 0 |
| Cc1ccc2c(c1)N(CC(=O)Nc1ccc3c(c1)OCCO3)C(=O)CO2 | 0 |
| O=C(CSc1nnnn1-c1ccccc1)Nc1ccc(Cl)cc1 | 0 |
| CCOC(=O)N1CCC(NC(=O)c2ccc3c(c2)N(C)CCS3)CC1 | 6 |
| O=C(NC1CCCCC1)C(c1ccc(Cl)cc1)N(C(=O)c1cnccn1)c1ccc2c(c1)OCO2 (stereo not given) | 0 |
| CCOC(=O)N1CCC(=C2c3ccc(Cl)cc3CCc3cccnc32)CC1 | 5 |
| Cc1c(C(=O)OC2CCCCC2)[nH]c2c1C(=O)CC(C)(C)C2 | 0 |
| CC(=O)c1ccc(NS(=O)(=O)c2ccccc2)cc1 | 0 |
| Cc1cc(NC(=O)COc2ncnc3sc(C)c(C)c23)no1 | 0 |
| CC(=O)Nc1cccc(-c2nnc(-c3ccccc3)o2)c1 | 4 |
| CCOC(=O)N1CCC(NC(=O)Cn2c3c(c(-c4ccccc4Cl)cc2=O)CCC3)CC1 | 0 |
| O=c1cc(-c2ccc(Cl)cc2)[nH][nH]1 | 1 |
| O=C(Nc1cccnc1)c1noc2c1CCCCC2 | 0 |
| Cc1occc1-c1nnc(SCC(=O)c2ccc(F)cc2)n1Cc1ccco1 | 3 |
| CCn1nc(NC(=O)c2cccnc2)c2cc3ccccc3nc21 | 0 |
| COc1ccc(OC)c(C(=O)CSc2nc3ncccc3[nH]2)c1 | 0 |
| COCCOc1nc2ccccc2nc1C | 0 |
| CCn1c(SCC(=O)Nc2ccccc2F)nc2c(c1=O)SC(C)C2 (stereo not given) | 0 |
| COc1cccc(-c2nnc(SCC(N)=O)n2-c2ccc(Cl)cc2)c1 | 0 |
| CCn1c(CC(=O)Nc2cccc(OC)c2)nnc1SCC(=O)Nc1nccs1 | 0 |

| Compound | inhibition [%] |
| --- | --- |
| Cc1ccccc1CSc1nnc(C)c(=O)[nH]1 | 0 |
| CNc1nnc(-c2cccc(N(C)C)c2)s1 | 0 |
| COc1ccc2c(-c3cccnc3)cc(=O)[nH]c2c1 | 6 |
| COCC(=O)N(C)c1nnc(-c2ccccn2)s1 | 2 |
| CCOC(=O)C1CCN(C(=O)C2CCN(S(=O)(=O)c3cc(Cl)ccc3Cl)CC2)CC1 | 12 |
| CCOC(=O)c1cc(CC)sc1NC(=O)COC | 7 |
| COc1ccccc1CC(NC(C)=O)C(=O)NC1CCN(c2nnnn2-c2ccccc2)CC1 (stereo not given) | 0 |
| O=S(=O)(c1ccc2ccccc2c1)N(CC(O)CN1CCOCC1)c1ccccc1 (stereo not given) | 0 |
| CN(C)CC(O)COc1ccc(-c2ccc(C#N)cc2)cc1 (stereo not given) | 3 |
| O=C(CSc1nc2ccccc2o1)NC(=O)NCc1ccco1 | 0 |
| COC(=O)Cn1c(CCS(=O)(=O)c2ccc(C)cc2)nc2ccccc21 | 1 |
| CCCOC(=O)/C(C(N)=NCc1ccccc1)=C(\O)OCCC | 0 |
| CN1CCN(S(=O)(=O)c2ccc(NC(=O)Nc3cccc(Cl)c3)cc2)CC1 | 1 |
| CC(=O)Nc1ccc(S(=O)(=O)NCc2csc(-c3cccnc3)n2)cc1 | 0 |
| CCS(=O)(=O)NCCc1cc2c(OC)ccc(OC)c2[nH]c1=O | 3 |
| O=S(c1ccsc1)c1ccsc1 | 0 |
| CCOC(=O)c1[nH]c(C)c(C(=O)Nc2ccc(C)cc2C)c1C | 1 |
| Cn1c2ccc(F)cc2c2ncn(CCN3CCOCC3)c(=O)c21 | 6 |
| COc1cc2c(cc1OC)C(/C(C#N)=N\O)=NC(C)(C)C2 | 2 |
| COc1ccccc1N1CC(C(=O)Nc2cccc(C(=O)O)c2)CC1=O (stereo not given) | 0 |
